Our source for the inhibition values is PubChem BioAssay AID2280 (The Scripps Research Institute Molecular Screening Center, 2010).

Screen size: about 320,000 compounds; about 1,400 (0.44%) were called active.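 How the source made its calls: active means percent inhibition above a per-plate cutoff, the plate mean of test compounds plus 3 SD (cut at about 30% in these data); inactive means the rest.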 What follows is part of a selection rich in actives, with near analogues and random picks from the rest.

In the test the target is Female germline-specific tumor suppressor gld-1 (Caenorhabditis elegans) (UniProt Q17339). As to the kind of experiment: GLD-1/TGE RNA complex disruptors, primary screen, biochemical, fluorescence polarization (AID 2280).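 Further: 0% = DMSO wells with GLD-1 and probe and 100% = wells lacking GLD-1.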 To be noted: purified GLD-1 + fluorescein TGE RNA, at 5.96 µM, stronger effect = higher value.
Chain of Female germline-specific tumor suppressor gld-1 (Caenorhabditis elegans) (Q17339 whole entry, looked up): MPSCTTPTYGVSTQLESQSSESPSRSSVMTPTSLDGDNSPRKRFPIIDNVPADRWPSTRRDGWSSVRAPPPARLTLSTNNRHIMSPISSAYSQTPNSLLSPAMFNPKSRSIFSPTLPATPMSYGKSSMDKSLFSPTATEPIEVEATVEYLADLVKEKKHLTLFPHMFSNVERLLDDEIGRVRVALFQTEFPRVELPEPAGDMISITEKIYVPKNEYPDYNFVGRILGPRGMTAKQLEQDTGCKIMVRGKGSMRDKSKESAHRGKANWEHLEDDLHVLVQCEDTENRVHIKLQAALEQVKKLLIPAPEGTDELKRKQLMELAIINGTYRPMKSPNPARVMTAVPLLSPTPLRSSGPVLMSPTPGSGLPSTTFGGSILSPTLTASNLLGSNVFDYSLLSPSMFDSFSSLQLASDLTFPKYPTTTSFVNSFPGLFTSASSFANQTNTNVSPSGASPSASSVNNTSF
Turning to `COc1ccc(Cl)cc1NC(=O)C(C)N1CCc2ccccc21` (centres undefined), the inhibition is -0.08% (inactive).

For the molecule `COc1ccc(C)cc1NC(=S)Nc1ccccc1SC`, the inhibition is -6.51% (inactive).

With `COc1cc([C@H](Cc2ccccc2)NC(C)=O)oc(=O)c1`, the inhibition was 43.8% (active).

For the molecule `COC(=O)c1c(NC(=O)CN2CCN(S(=O)(=O)c3ccccc3[N+](=O)[O-])CC2)sc2c1CCC(C)C2` (centres undefined), the inhibition was 1.69% (inactive).

`C=CCOc1cccc(C2C(C(=O)c3ccc(C)o3)=C(O)C(=O)N2c2nnc(C)s2)c1` (centres undefined): the inhibition was 91.3% (active).

`CCOC(=O)N1CCN(Cc2nnc(-c3ccccc3Cl)o2)CC1`: the inhibition was -10.5% (inactive).

On to `COc1ccccc1N1CC(C(=O)NCCN2C(=O)S/C(=C\c3cccnc3)C2=O)CC1=O` (centres undefined), for which the inhibition is 4.79% (inactive).

Turning to `CN(C)C=NC(=O)c1cccn1-c1ncc(C(F)(F)F)cc1Cl`, the inhibition was 3.24% (inactive).

Regarding `CCOC(=O)Cc1csc(SCC(=O)NC(C)C23CC4CC(CC(C4)C2)C3)n1` (centres undefined), the inhibition is -5.16% (inactive).

For the molecule `CCOc1ccc(N2CC(C(=O)NCCN3C(=O)S/C(=C\c4cccnc4)C3=O)CC2=O)cc1` (centres undefined), the inhibition is -0.09% (inactive).

On to `COC(=O)c1ccc(SCc2ccccc2)nc1`, for which the inhibition was -5.64% (inactive).

For the molecule `O=C1c2ccccc2C(=O)c2c1cccc2N1CCN(C/C=C/c2ccccc2)CC1`, the inhibition is 9.38% (inactive).

With `CCOC(=O)c1cc(C#N)c(N2CCCCC2)nc1-c1ccccc1`, the inhibition is -3.77% (inactive).

On to `CC(C(=O)NCC1CCCCC1)N(C)Cc1cccc(Cl)c1` (centres undefined), for which the inhibition was 4.56% (inactive).

Consider `CCOc1ccc(NC(=O)c2cccc3c2C(=O)N(CC2CCCO2)C3)cc1` (centres undefined), for which the inhibition was 2.1% (inactive).

Turning to `N#C/C(=C(\O)CCl)c1nnc2n1CCCCC2`, the inhibition was -10.3% (inactive).

In the case of `CCNS(=O)(=O)c1ccc(CCC(=O)N2CCN(c3cc(Cl)ccc3C)CC2)cc1`, the inhibition is 1.35% (inactive).

For `CCCCCCCCc1c(O)nc(-n2[nH]c(C)c(CCO)c2=O)[nH]c1=O`, the inhibition was 3.56% (inactive).

For `COc1ccc(C2C(C#N)=C(N)N(c3ncn[nH]3)C3=C2C(=O)CCC3)cc1` (centres undefined), the inhibition is 2.28% (inactive).

With `O=C(NCCSCc1ccccc1)c1ccc(Cl)c(S(=O)(=O)N2CCOCC2)c1`, the inhibition is 7.47% (inactive).

As for `Cc1ccc(C2(C)NC(=O)N(CC(=O)N3CC(=O)Nc4ccccc43)C2=O)cc1` (centres undefined), the inhibition is -0.04% (inactive).

As to `CN(c1ccccc1)S(=O)(=O)c1ccc2[nH]c(=O)[nH]c2c1`, the inhibition is -0.63% (inactive).

In the case of `O=C(c1cnccn1)N1CCN(S(=O)(=O)c2cccc(Cl)c2)CC1`, the inhibition was 3.23% (inactive).

For `O=C(C1=C(O)C(=O)N(Cc2ccccc2)C1c1cccnc1)c1ccco1` (centres undefined), the inhibition is -1.41% (inactive).

For `CCCn1c(O)c(CN2CCCC(C)C2)c(C)c(C#N)c1=O` (centres undefined), the inhibition is 41.2% (active).

For `O=C(O)c1cc(Cl)c(Cl)cc1C(=O)Nc1cccc2ncccc12`, the inhibition was 7.15% (inactive).

Regarding `N#CCc1ccc(NC(=O)c2ccccc2C(=O)Nc2ccc(CC#N)cc2)cc1`, the inhibition is -0.7% (inactive).

As for `CC(=O)N1CCN(S(=O)(=O)c2cccc(C(=O)NC3CCC(C)CC3)c2)CC1` (centres undefined), the inhibition is 1.54% (inactive).

Take `C=C1CCN([C@@H](Cc2ccccc2)C(=O)N2CCOCC2)S(=O)(=O)c2ccccc21`: the inhibition was 39.9% (active).

As for `Cc1ccc(/C=N/NC(=O)COc2ccccc2-c2ccccc2)cc1`, the inhibition is 52.5% (active).

For `CN(Cc1ccc(F)cc1)C(=O)CN1C(=O)c2ccccc2S1(=O)=O`, the inhibition was -0.45% (inactive).

Turning to `COCCNC(=O)Nc1ccc2nc(-c3ccco3)c(-c3ccco3)nc2c1`, the inhibition was 69.3% (active).

As to `CCN1CC=C2C(C#N)=C(N)C(C#N)(C#N)[C@H](c3ccoc3)[C@H]2C1`, the inhibition was 106% (active).

Consider `COCCn1c(N)c(N(Cc2ccccc2)C(=O)C2CCCCC2)c(=O)[nH]c1=O`, for which the inhibition is 7.47% (inactive).

For `C/C(=N\N=C(N)N)c1ccc(Cl)cc1`, the inhibition was -0.39% (inactive).

Consider `O=S(=O)(c1ccc(Cl)s1)N1CCC2(CC1)OCCO2`, for which the inhibition is -2.17% (inactive).

Turning to `CCN1CCC2(CCN(Cc3cn[nH]c3-c3ccc(OC)c(F)c3)C2)C1` (centres undefined), the inhibition is 6.39% (inactive).

Consider `COc1ccccc1C(=O)Nc1nc2nc(-c3ccccc3)cc(=O)n2[nH]1`, for which the inhibition is 0.62% (inactive).

On to `CC(C)n1cnc2c(NCc3ccccc3)cc(OCC3CCN(C)CC3)cc21`, for which the inhibition is -21.3% (inactive).

In the case of `CCOC(=O)C(Cc1ccccc1)NC(=O)CCC(=O)c1ccc(OC)cc1` (centres undefined), the inhibition is 2.6% (inactive).

Turning to `O=C(Cc1ccc(S(=O)(=O)N2CCOCC2)s1)N1CCN(c2ccc(C(F)(F)F)cc2[N+](=O)[O-])CC1`, the inhibition is 8.86% (inactive).

Turning to `O=[N+]([O-])c1cc(S(=O)(=O)Nc2cccc(Cl)c2)ccc1N=Nc1c(O)[nH]c2ccccc12`, the inhibition is 0.17% (inactive).

Turning to `O=c1cc(CO)oc(C(Nc2cccc(C(F)(F)F)c2)c2ccccn2)c1O` (centres undefined), the inhibition is 75.6% (active).

Regarding `O=C(Nc1ccc(Cl)cc1)N1CCc2[nH]c3ccccc3c2C1`, the inhibition was 7.58% (inactive).

With `CC(=O)N/C(=N/c1nc(C)cc(C)n1)Nc1ccc(F)cc1F`, the inhibition is -1.91% (inactive).

Regarding `O=C(COC(=O)c1cc[n+]([O-])cc1)Nc1ccc(Cl)c(C(F)(F)F)c1`, the inhibition is 8.04% (inactive).

For `O=C(Nc1cccc(F)c1)[C@@H]1CCCN1`, the inhibition is 4.36% (inactive).

With `O=c1[nH]cccc1-c1nc2ccccc2n1Cc1ccc(Cl)cc1`, the inhibition was 45% (active).

For `COc1ccc(OCCCC(=O)Nc2cccc(S(=O)(=O)N3CCCCCC3)c2)cc1`, the inhibition is 6.95% (inactive).

For `CCOc1cc(/C=C2/C(=N)N3OC(C)=CC3=NC2=O)ccc1OC`, the inhibition is -3.88% (inactive).

As to `N#C[C@]1(S(=O)(=O)c2ccccc2)C[C@@H]2ON=C(c3cccc(Br)c3)[C@@H]2C1`, the inhibition is -1.68% (inactive).

As for `C[C@@H]1CC[C@@]2(OC1)O[C@H]1C[C@H]3[C@@H]4CC=C5C[C@@H](O)[C@H](O)C[C@]5(C)C4CC[C@]3(C)[C@H]1[C@@H]2C` (some centres undefined), the inhibition is -7.94% (inactive).

`CCCC(C(=O)n1nc(C)cc1C)C(NS(=O)(=O)c1ccc(C)cc1)c1ccccc1` (centres undefined): the inhibition was 2.32% (inactive).

For the molecule `O=C(c1cc(COc2ccc(F)cc2F)on1)N1CCOCC1`, the inhibition is -0.95% (inactive).

Consider `COCCOC(=O)c1sc(=S)n(CCOC)c1N`, for which the inhibition is 65.8% (active).

With `CC1(OC(=O)C2CCCC2)C(=O)C=C2C=C(c3ccc(C#N)cc3)OC=C2C1=O` (centres undefined), the inhibition was 17.8% (inactive).

Take `COc1ccc2[nH]c(C)c(CCN(Cc3cccs3)C(=S)Nc3ccccc3OC)c2c1`: the inhibition is 50% (active).

Take `Cc1cc(C)c(S(=O)(=O)N2CCCC2CNC(=O)c2ccc3c(c2)OCO3)c(C)c1` (centres undefined): the inhibition is -0.56% (inactive).

With `Cc1ccc(CNC(=O)c2ccc3c(c2)S(=O)(=O)c2ccccc2C3=O)cc1`, the inhibition was -2.48% (inactive).
